Measurements from PubChem BioAssay (NCI).
The panel holds about 83,000 compounds, 20% with a hit somewhere; the sample as a whole holds those more often.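 48-hour exposure, single concentration, 96-well plates; percent growth endpoint where 0 means no net growth. Active: below 10.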 Values without a mark were called inactive. The source made the active and inactive calls.

How the values were obtained:
Assay in all cases: NCI-60 one-dose screen, 48 h (100 = growth as untreated, 0 = no growth, -100 = all killed)
Conditions in all cases: 10 µM unless noted
SR leukemia = tested on: SR leukemia
RPMI-8226 leukemia = tested on: RPMI-8226 leukemia
OVCAR-8 ovarian = tested on: OVCAR-8 ovarian
OVCAR-5 ovarian = tested on: OVCAR-5 ovarian
OVCAR-4 ovarian = tested on: OVCAR-4 ovarian
SK-OV-3 ovarian = tested on: SK-OV-3 ovarian
IGROV1 ovarian = tested on: IGROV1 ovarian
OVCAR-3 ovarian = tested on: OVCAR-3 ovarian
HS 578T breast = tested on: HS 578T breast
NCI/ADR-RES ovarian = tested on: NCI/ADR-RES ovarian
T-47D breast = tested on: T-47D breast
BT-549 breast = tested on: BT-549 breast
MDA-MB-435 melanoma = tested on: MDA-MB-435 melanoma
SW-620 colon = tested on: SW-620 colon
MCF7 breast = tested on: MCF7 breast
HCT-116 colon = tested on: HCT-116 colon
HCC-2998 colon = tested on: HCC-2998 colon
KM12 colon = tested on: KM12 colon

| Compound | growth (SR leukemia) | growth (RPMI-8226 leukemia) | growth (OVCAR-8 ovarian) | growth (OVCAR-5 ovarian) | growth (OVCAR-4 ovarian) | growth (SK-OV-3 ovarian) | growth (IGROV1 ovarian) | growth (OVCAR-3 ovarian) | growth (HS 578T breast) | growth (NCI/ADR-RES ovarian) | growth (T-47D breast) | growth (BT-549 breast) | growth (MDA-MB-435 melanoma) | growth (SW-620 colon) | growth (MCF7 breast) | growth (HCT-116 colon) | growth (HCC-2998 colon) | growth (KM12 colon) |
| --- | --- | --- | --- | --- | --- | --- | --- | --- | --- | --- | --- | --- | --- | --- | --- | --- | --- | --- |
| COc1ccc(C(=O)/C=C/c2cn(Cc3ccc(Cl)cc3)c3ccccc23)cc1 | 20.1% | 70.7% | 71% | 13.4% | 76.3% | 57.4% | 23.7% | 57.6% | 60% | 38.4% | 48.2% | 86.9% | -20.5% (active) | 28% | 52.6% | -77.5% (active) | 59.7% | 32.2% |
| CC(=O)CCSc1ccc(OC(C)=O)cc1 | 90.1% | 92.8% | 96.6% | 111% | 107% | 101% | 114% | 104% | 106% | 106% | 91.9% | 96.5% | 104% | 105% | 102% | 97% | 89.7% | 99.9% |
| O=C1c2ccccc2C(=O)c2c(NCCN=Cc3ccccc3O)cccc21 | -33.2% (active) | 78.8% | 21% | 78.9% | 72.1% | 56.9% | 51.9% | 72.3% | 43.4% | 59.9% | 63.6% | 73.4% | 71.5% | 35.4% | 32.4% | 15.4% | 30.9% | 48.7% |
| CC(C)(C)OC(=O)N1C/C(=C\c2ccoc2)C(=O)/C(=C/c2ccoc2)C1 | -8.41% (active) | -23% (active) | 101% | 97% | 100% | 99.5% | 95.6% | 106% | 90.6% | 97.6% | 82.4% | 102% | 98.2% | 56.8% | 20.5% | 21.7% | 98.9% | 88.8% |
| CN1CCN(Cc2ccc(NC(=O)c3cncc(C#Cc4cnccc4C(F)(F)F)c3)cc2C(F)(F)F)CC1 | 37.3% | 70.6% | 92.2% | 67.4% | 59.2% | 89% | 58.3% | 105% | 53% | 85.8% | 92.2% | 91.8% | 54.7% | 62.8% | 49% | 29.1% | 65.7% | 20.8% |
| C=CCn1c(SCC(=O)Nc2ccc(C(=O)/C=C/c3cc(OC)c(OC)c(OC)c3)cc2)nnc1-c1cc(OC)c(OC)c(OC)c1 | -5.4% (active) | -32.3% (active) | 28.4% | 95% | 55.2% | 76.5% | 22.2% | -21% (active) | 69% | 73% | 60.7% | 52.3% | 3.79% (active) | -9.49% (active) | 7.87% (active) | -70.9% (active) | 20.2% | 1.11% (active) |
| CC1(C)CC[C@]2(C(=O)NCC#CCN3CCOCC3)CC[C@]3(C)C(=CC[C@@H]4[C@@]5(C)Cc6c([nH]c7ccccc67)C(C)(C)[C@@H]5CC[C@]43C)[C@@H]2C1 | 90.9% | 57.9% | 90.8% | 99.6% | 91% | 97.8% | 116% | 95.1% | 107% | 97% | 75.2% | 101% | 83.1% | 103% | 81.1% | 73.9% | 105% | 91.3% |
| CCCCCCNC(=O)Oc1ccc(/C(=C(/CC)Cc2ccccc2)c2ccc(OCCN(CC)CC)cc2)cc1 | -27.3% (active) | 26.8% | 61.4% | 83.2% | 66.4% | 89% | 76.6% | 72.4% | 69.7% | 70.6% | 56.1% | 95.2% | 60.9% | 23.1% | 10.1% | 27.2% | 59.5% | 51.6% |
| CC1(C)CN(Cc2ccccc2)CCN1Cc1ccccc1 | 95.8% | 98% | 104% | 103% | 113% | 122% | 101% | 106% | 99.1% | 105% | 100% | 109% | 104% | 97.6% | 114% | 101% | 106% | 104% |
| CC(C)NC(=O)N1C(=O)CCC1NNC(=O)c1ccc([N+](=O)[O-])cc1 (stereo unspecified) | 94.9% | 110% | 111% | 103% | 97.9% | 113% | 104% | 105% | 117% | 95% | 94.9% | 102% | 98.6% | 112% | 97.8% | 95.7% | 98.6% | 102% |
| COc1ccc2nc(N=Nc3c(O)ccc4ccccc34)sc2c1 | 16.6% | 38.1% | 24.3% | 55.3% | 28.3% | 38.2% | 22.4% | 34.9% | 83% | 9.35% (active) | 27.3% | 53.3% | 45.1% | 35.8% | 13.9% | 26.6% | 45.9% | 32.3% |
| O=C(Nc1ccc2ncnc(Nc3ccc(Oc4cccc(F)c4)c(Cl)c3)c2c1)c1ccc(CNCCO)cc1 | 5.98% (active) | 6.61% (active) | 31.5% | 78.1% | 7.6% (active) | 29.5% | 9.12% (active) | 45.7% | 51.3% | 76.9% | 42.6% | 85.5% | -86.3% (active) | -74% (active) | -67.2% (active) | -46.5% (active) | -8.44% (active) | 12.9% |
| O=C(CN1CCOCC1)Nc1ccc2ncnc(Nc3ccc(Oc4cccc(F)c4)c(Cl)c3)c2c1 | 84.1% | 55.7% | 68.6% | 68.7% | 73.4% | 13.9% | 19.9% | 55.6% | 86.6% | 60% | 23.9% | 86.2% | 85.4% | 100% | 71.1% | 73.5% | 101% | 90.1% |
| COc1ccc(/C=C\c2nc3ccccc3s2)cc1OP(=O)(O)O | 16.7% | 22.7% | 40.2% | 75.4% | 72.6% | 84.2% | 37.9% | 0.859% (active) | 14.8% | 14.4% | 41.4% | 44.3% | -70.4% (active) | 23.2% | 21.7% | 25.9% | 66.9% | 31.4% |
| CCN(CC)CCSCCCNc1c(C)cnc2cc(Cl)ccc12 | 30.9% | 83% | 93.2% | 98.4% | 86% | 108% | 85.4% | 82.5% | 102% | 82.5% | 96.5% | 85.6% | 85.1% | 88.3% | 79.4% | 52.9% | 91% | 91.6% |
| O=C(O)c1cn(C2CC2)c2cc(N3CCN(C(=O)C[n+]4cccc5ccccc54)CC3)c(F)cc2c1=O | 15.6% | 61.1% | 74.1% | 100% | 54.5% | 106% | 92.7% | 51.1% | 84.9% | 93.8% | 74% | 75.8% | 59.5% | -17.2% (active) | 45.2% | 23.7% | 106% | 92.3% |
| N#Cc1c(NC(=O)c2cccc(Br)c2)sc2c1CCCC2 | 31.9% | 77.8% | 81.9% | 90.5% | 75.1% | 85.2% | 67.4% | 95% | 80.7% | 76.8% | 77.9% | 96.7% | 10.8% | 50.5% | 51.8% | 74.9% | 94.7% | 69.5% |
